Source: the supplement of paper PMC7669877
± gives the uncertainty stated by the source.

test system: Candidatus Liberibacter solanacearum in potato hairy roots; assay: relative CLso titer (% of untreated control); higher = less inhibition of bacterial titer; settings: 10 µM; 72 h
Experimental: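 Primary screen of ~220 Spectrum collection (MicroSource) compounds at 10 µM (0.1% DMSO) on Candidatus Liberibacter solanacearum-infected potato hairy roots in multi-well plates (Gamborg B-5 medium, vacuum infiltrated, 21 °C, dark, 72 h). CLso titer was measured by qPCR of 16S rDNA normalised to potato RPL2 (2^-ddCq), pairwise-standardised against untreated controls, averaged over two biological replicates and expressed as % of untreated.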

Q: `C=C1CC[C@H](O)C/C1=C/C=C1\CCC[C@]2(C)[C@@H]([C@H](C)/C=C/[C@H](C)C(C)C)CC[C@@H]12` was tested. Which “relative CLso titer” value did it give?
A: 113 ± 37%

Q: `N=C(NCCCCCCNC(=N)NC(=N)Nc1ccc(Cl)cc1)NC(=N)Nc1ccc(Cl)cc1` was tested. Which “relative CLso titer” value did it give?
A: 89.5 ± 36%

Q: For `CC/C(=C(/CC)c1ccc(O)cc1)c1ccc(O)cc1`, which “relative CLso titer” value is on record?
A: 94.4 ± 41%

Q: With `CCOc1ccc(Cc2cc([C@@H]3O[C@H](CO)[C@@H](O)[C@H](O)[C@H]3O)ccc2Cl)cc1` as the molecule, how does the “relative CLso titer” value read?
A: 99 ± 3%

Q: Which “relative CLso titer” value does the source give for `Cc1ccc(S(=O)(=O)NC(=O)NN2CCCCCC2)cc1` here?
A: 83.2 ± 12%

Q: `NCCCC[C@H](N[C@@H](CCc1ccccc1)C(=O)O)C(=O)N1CCC[C@H]1C(=O)O` was tested. Which “relative CLso titer” value did it give?
A: 105 ± 33%

Q: `Nc1ccc(C(=O)O)cc1` was tested. Which “relative CLso titer” value did it give?
A: 67.7 ± 7.7%

Q: How did the “relative CLso titer” value turn out when `C=C1c2cccc(O)c2C(=O)C2=C(O)[C@]3(O)C(=O)C(C(N)=O)=C(O)[C@@H](N(C)C)[C@@H]3[C@@H](O)[C@H]12` was run?
A: 79.1 ± 26%

Q: Which “relative CLso titer” value does the source give for `C[C@@H]1C[C@H]2[C@@H]3CCC4=CC(=O)C=C[C@]4(C)[C@@]3(F)[C@@H](O)C[C@]2(C)[C@@]1(O)C(=O)CO` here?
A: 196 ± 16%

Q: `CC(=O)OCC[N+](C)(C)C` was tested. Which “relative CLso titer” value did it give?
A: 96.2 ± 31%

Q: With `Clc1cccc(Cl)c1NC1=NCCN1` as the molecule, how does the “relative CLso titer” value read?
A: 55.5 ± 4.1%

Q: With `O=C(c1ccc(OCCN2CCCCC2)cc1)c1c(-c2ccc(O)cc2)sc2cc(O)ccc12` as the molecule, how does the “relative CLso titer” value read?
A: 93 ± 3.9%

Q: How did the “relative CLso titer” value turn out when `CC1=C(C(=O)O)N2C(=O)[C@@H](NC(=O)[C@H](N)C3=CCC=CC3)[C@H]2SC1` was run?
A: 114 ± 86%

Q: With `COc1cc(NS(=O)(=O)c2ccc(N)cc2)nc(OC)n1` as the molecule, how does the “relative CLso titer” value read?
A: 96 ± 21%

Q: How did the “relative CLso titer” value turn out when `CCN1CCCC(OC(=O)C(c2ccccc2)c2ccccc2)C1` (stereo not given) was run?
A: 188 ± 36%

Q: Which “relative CLso titer” value does the source give for `CC(=O)O[C@]1(C(C)=O)CC[C@H]2[C@@H]3C=C(Cl)C4=CC(=O)[C@@H]5C[C@@H]5[C@]4(C)[C@H]3CC[C@@]21C` here?
A: 114 ± 4.7%

Q: With `Cn1nnnc1SCC1=C(C(=O)O)N2C(=O)[C@@H](NC(=O)[C@H](OC=O)c3ccccc3)[C@H]2SC1` as the molecule, how does the “relative CLso titer” value read?
A: 86.7 ± 26%

Q: How did the “relative CLso titer” value turn out when `Nc1ccc(S(=O)(=O)Nc2ccc(Cl)nn2)cc1` was run?
A: 52.4 ± 4.8%

Q: With `C[n+]1cc2c3c(ccc2c2ccc4cc5c(cc4c21)OCO5)OCO3` as the molecule, how does the “relative CLso titer” value read?
A: 86.7 ± 34%

Q: With `CO/N=C(\C(=O)N[C@@H]1C(=O)N2C(C(=O)O)=C(COC(C)=O)CS[C@H]12)c1csc(N)n1` as the molecule, how does the “relative CLso titer” value read?
A: 68.6 ± 14%

Q: Which “relative CLso titer” value does the source give for `CCN(CC)C(=O)[C@@]1(c2ccccc2)C[C@H]1CN` here?
A: 48.9 ± 6%

Q: `CC[C@H]1OC(=O)[C@H](C)[C@@H](O[C@H]2C[C@@](C)(OC)[C@@H](O)[C@H](C)O2)[C@H](C)[C@@H](O[C@@H]2O[C@H](C)C[C@H](N(C)C)[C@H]2O)[C@](C)(O)C[C@@H](C)C(=O)[C@H](C)[C@@H](O)[C@]1(C)O` was tested. Which “relative CLso titer” value did it give?
A: 197 ± 120%

Q: How did the “relative CLso titer” value turn out when `CCOC(=O)c1cccc(N)c1` was run?
A: 113 ± 8.9%

Q: How did the “relative CLso titer” value turn out when `C[C@@H]1O[C@@H]1P(=O)(O)O` was run?
A: 155 ± 15%

Q: `CC1=C(C(=O)O)N2C(=O)[C@@H](NC(=O)[C@H](N)c3ccc(O)cc3)[C@H]2SC1` was tested. Which “relative CLso titer” value did it give?
A: 49.7 ± 6.2%

Q: With `CCCC(C(=O)OCCN(CC)CC)(c1ccccc1)c1ccccc1` as the molecule, how does the “relative CLso titer” value read?
A: 112 ± 16%

Q: `C[C@]12CC[C@@H]3c4ccc(O)cc4CC[C@H]3[C@@H]1CC[C@@H]2O` was tested. Which “relative CLso titer” value did it give?
A: 126 ± 25%

Q: Which “relative CLso titer” value does the source give for `Cn1c([N+](=O)[O-])cnc1COC(N)=O` here?
A: 81.53 ± 0.13%

Q: With `CC12CC3CC(C)(C1)CC(N)(C3)C2` as the molecule, how does the “relative CLso titer” value read?
A: 63.3 ± 31%

Q: Which “relative CLso titer” value does the source give for `NC12CC3CC(CC(C3)C1)C2` here?
A: 42.5 ± 3.2%

Q: How did the “relative CLso titer” value turn out when `CCn1nc(C(=O)O)c(=O)c2cc3c(cc21)OCO3` was run?
A: 28.6 ± 0.62%

Q: How did the “relative CLso titer” value turn out when `CC(=O)Oc1cc2c(s1)CCN(C(C(=O)C1CC1)c1ccccc1F)C2` (stereo not given) was run?
A: 55.4 ± 2.9%

Q: For `OCC(S)CS` (stereo not given), which “relative CLso titer” value is on record?
A: 67.2 ± 36%

Q: Which “relative CLso titer” value does the source give for `CC1(C)[C@@H](OC(=O)CCC(=O)O)CC[C@]2(C)[C@H]3C(=O)C=C4[C@@H]5C[C@@](C)(C(=O)O)CC[C@]5(C)CC[C@@]4(C)[C@]3(C)CC[C@@H]12` here?
A: 132 ± 30%

Q: Which “relative CLso titer” value does the source give for `NCCc1ccc(O)c(O)c1` here?
A: 117 ± 26%

Q: For `CN(C)CCOC(c1ccccc1)c1ccccc1`, which “relative CLso titer” value is on record?
A: 55.8 ± 26%

Q: Which “relative CLso titer” value does the source give for `CC1(C)S[C@@H]2[C@H](NC(=O)C(C(=O)O)c3ccccc3)C(=O)N2[C@H]1C(=O)O` (stereo not given in full) here?
A: 43.3 ± 14%

Q: With `CN(C)/N=N/c1[nH]cnc1C(N)=O` as the molecule, how does the “relative CLso titer” value read?
A: 84.5 ± 19%

Q: How did the “relative CLso titer” value turn out when `O=C(O)CCC(=O)OC[C@@H](NC(=O)C(Cl)Cl)[C@H](O)c1ccc([N+](=O)[O-])cc1` was run?
A: 49.1 ± 3.2%

Q: For `CC(=O)OCC1=C(C(=O)O)N2C(=O)[C@@H](NC(=O)CSc3ccncc3)[C@H]2SC1`, which “relative CLso titer” value is on record?
A: 70.6 ± 0.88%
